Values joined by “and” are separate entries in the source; they are usually repeats but may differ in a detail not shown here. Equal entries are not always repeated. Inconclusive results are not listed. Entries that show only a call come without a potency. The source holds several records for some structures; these can differ, active in one and inactive in another. Active and inactive are the calls of the source. Calls follow the shape of the dose curve; as a rule, active = well fitted curve in the direction sought with a large enough effect; inconclusive = small, poorly fitted or top-dose-only effect, or another doubt; inactive = no such curve, though single readings can be large; an effect the other way counts as inactive or inconclusive. Where a SMILES comes first, the peptide text is derived from it.
Tests used:
[1] = target: Glutathione peroxidase 1 (Homo sapiens) (UniProt P07203); assay: Primary qHTS Assay for Inhibitors of Recombinant Selenoprotein Glutathione Peroxidase 1 (GPX1) (AID 1845191); conditions: recombinant GPX1, GR-coupled NADPH fluorescence, 15 min; series mostly up to 27.7 µM; also: nearly all actives have a fitted effect of over 65% in size
Sequence of Glutathione peroxidase 1 (Homo sapiens) (P07203 whole entry, looked up): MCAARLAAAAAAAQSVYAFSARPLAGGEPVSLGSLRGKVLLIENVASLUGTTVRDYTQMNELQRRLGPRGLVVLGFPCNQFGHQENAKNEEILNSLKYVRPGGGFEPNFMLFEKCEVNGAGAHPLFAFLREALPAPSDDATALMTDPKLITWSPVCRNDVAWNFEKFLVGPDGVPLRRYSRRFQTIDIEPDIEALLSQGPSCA
Summary of the method: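 10 nM GPX1 + cpd, 30 min RT; start w/ 1 mM GSH, 0.5 mM cumene hydroperoxide, 0.5 mM NADPH, 100 nM GR, 0.01% BSA; buffer 50 mM Tris-HCl pH 7.5, 2 mM EDTA, 150 mM NaCl; Fl 340/450, 0 & 15 min.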

[2] = target: Phospholipid hydroperoxide glutathione peroxidase GPX4 (Homo sapiens) (UniProt P36969); assay: Primary qHTS Assay for Inhibitors of Recombinant Selenoprotein Glutathione Peroxidase 4 (GPX4) (AID 1845192); conditions: recombinant GPX4, GR-coupled NADPH fluorescence, 15 min; series mostly up to 27.8 µM; also: nearly all actives have a fitted effect of over 65% in size; also: potency is read from the fitted curve at half-maximal effect
Sequence of Phospholipid hydroperoxide glutathione peroxidase GPX4 (Homo sapiens) (P36969 whole entry, looked up): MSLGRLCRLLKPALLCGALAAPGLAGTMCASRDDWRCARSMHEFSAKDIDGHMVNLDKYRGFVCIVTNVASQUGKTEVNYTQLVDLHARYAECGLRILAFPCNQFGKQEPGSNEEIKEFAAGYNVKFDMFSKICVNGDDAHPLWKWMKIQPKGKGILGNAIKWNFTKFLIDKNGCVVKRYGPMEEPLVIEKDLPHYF
Summary of the method: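 NADPH consumption, followed by fluorescence at 340/450 nm between 0 and 15 min, reports GPX4 activity via coupled glutathione reductase (100 nM). Enzyme 200 nM was pre-exposed to compound 30 min; 0.5 mM cumene hydroperoxide and 1 mM GSH served as substrates.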

[3] = target: Luciferin 4-monooxygenase (Photinus pyralis) (UniProt P08659); assay: Primary firefly luciferase (FLuc) qHTS assay for identification of artifact compounds. (AID 1845220); conditions: purified firefly luciferase, luminescence, 5 min; series mostly up to 54.1 µM; also: nearly all actives have a fitted effect of over 60% in size; also: potency is read from the fitted curve at half-maximal effect
Summary of the method: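 FLuc 10 nM; luciferin 10 uM; ATP 10 uM; Tris-acetate pH 7.6, Mg-acetate 10 mM; 15 min RT preincubation; 5 min reaction; luminescence.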

[4] = Primary fluorescence-based thiol-reactive (MSTI) qHTS assay for identification of artifact compounds. (AID 1845221); conditions: MSTI thiol-reactivity probe, 1 h; series mostly up to 53.8 µM; also: nearly all actives have a fitted effect of over 65% in size; also: potency is read from the fitted curve at half-maximal effect;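 as to activity change, negative = thiol reactive: thiol-reactive compounds lower the probe fluorescence signal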
Summary of the method: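 Curve-fitted percent inhibition (4-parameter Hill) derived from fluorescence, Ex 525/Em 598 nm, scaled with Acetyl-MSTI and MSTI; 1 h incubation at room temperature.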

SMILES | Potency [1] | Potency [2] | Potency [3] | Potency [4] | outcome [3] | activity change, negative = thiol reactive [4] | activity change, negative = inhibition [3]
C=C1CCC(OC(C)=O)C2(C)CC3OC(=O)C(C)=C3CC12 (stereo not drawn) | inactive | inactive | inactive | inactive | – | – | –
C=C1C2CCC3CC2(CC(O)C2(O)C1CC(OC1OC(CO)C(O)C(O)C1O)C2(C)C)CC3(C)O (stereo not drawn) | inactive | inactive | inactive | 5.19 µM (active) | – | – | –
C/C=C/C(=O)OC1/C=C/C(O)C(OC(C)=O)CCC(=O)OC1C (stereo not drawn) | inactive | inactive | inactive | inactive | – | – | –
CC(=O)[C@@H]1C[C@H](C(C)(C)O[C@@H]2O[C@H](CO)[C@@H](O)[C@H](O)[C@H]2O)CC[C@@]2(CO)OC(=O)C[C@@H]12 | inactive | inactive | inactive | inactive | – | – | –
CC(=O)O[C@@H]1C=C2[C@H](CC[C@@]3(C)[C@@]2(O)CC[C@H]2Cc4c([nH]c5ccccc45)[C@@]23C)O[C@@H]1C(C)(C)O | inactive | inactive | inactive | 4.12 µM (active) | – | – | –
COc1ccc(OC)c(C2C(C#N)=C(N)Oc3n[nH]c(-c4ccc5ccccc5c4)c32)c1 (stereo not drawn) | inactive | inactive | inactive | inactive | – | – | –
C=C1C2CCC3C(CCC4[C@@]3(C)CCC[C@@]4(C)C(=O)O)(C2)[C@@H]1OC(=O)/C(C)=C\C (stereo partly drawn) | inactive | inactive | inactive | inactive | – | – | –
C/C=C(/C)C(=O)O[C@H]1C[C@]2(C)O[C@@H]2[C@@H](OC(C)=O)[C@@]2(C)CC[C@@](O)(C(C)C)[C@H]12 | inactive | inactive | inactive | inactive | – | – | –
C=C1C(=O)OC[C@H]2C(C(=O)O)=CC3CC(C)(C)C[C@@]132 (stereo partly drawn) | inactive | inactive | inactive | 21.2 µM (active) | – | – | –
CC(C)CC[C@@H](O)[C@](C)(O)[C@H]1CC[C@@]2(O)C3=CC(=O)[C@@H]4C[C@@H](O)[C@@H](O)C[C@]4(C)[C@H]3CC[C@]12C | inactive | inactive | inactive | inactive | – | – | –
Cc1cc(-n2c(=O)[nH]c(=O)n(C)c2=O)ccc1Oc1ccc(SC(F)(F)F)cc1 | inactive | inactive and 15.8 µM (active) | inactive | inactive | – | – | –
C[C@@H]1O[C@@H](O[C@H]2[C@H](O)[C@@H](O[C@@H]3O[C@H](CO)[C@H](O)[C@H](O)[C@H]3O)[C@H](O[C@H]3CC[C@@]4(C)C(CC[C@]5(C)C4CC=C4[C@@H]6CC(C)(C)CC[C@]6(C(=O)O[C@@H]6O[C@H](CO)[C@@H](O)[C@H](O)[C@H]6O)CC[C@]45C)C3(C)C)O[C@@H]2C(=O)O)[C@H](O)[C@H](O)[C@H]1O (stereo partly drawn) | inactive | inactive | – | – | inactive [at 11.6 µM] | 349% [at 11.5 µM] (inactive) | –
C=C1C(O)C(O)C2(CC3C(C)=CCC4C(C)(C(=O)O)CCCC34C)OC2C1O (stereo not drawn) | inactive | inactive | inactive | 5.21 µM (active) | – | – | –
COc1ccc(C(=O)OC2C3C=COC(OC4OC(CO)C(O)C(O)C4O)C3C3(CO)OC23)cc1OC (stereo not drawn) | inactive | inactive | inactive | 4.12 µM (active) | – | – | –
CC[C@@H]1C(=O)O[C@]23C=C[C@@H]4C(C(=O)OC)=CO[C@H](O[C@@H]12)[C@@H]43 | inactive | inactive | inactive | 10.6 µM (active) | – | – | –
CCCC/C=C\CCCCCc1cc(=O)c2ccccc2n1C | inactive | inactive | inactive | inactive | – | – | –
CC[C@@H](C)[C@H](N)C(=O)N1Cc2ccccc2C1 | inactive | inactive | inactive | inactive | – | – | –
O=S(=O)(O)c1ccc(Nc2ncnc3c2ncn3[C@@H]2O[C@H](CO)[C@@H](O)[C@H]2O)cc1 | inactive | inactive | inactive | inactive | – | – | –
CC1CC2(O)OC(=O)C3=C2C(CCC3)[C@@]12C[C@@H](c1ccoc1)OC2=O (stereo partly drawn) | inactive | inactive | inactive | 4.65 µM (active) | – | – | –
C/C=C(\C)C(=O)OC1CC2C(CC=C3CC(OC4CC(OC)C(OC5CC(OC)C(OC6CC(OC)C(OC7CC(OC)C(OC8CC(OC)C(OC9OC(CO)C(O)C(O)C9O)C(C)O8)C(C)O7)C(C)O6)C(C)O5)C(C)O4)CCC32C)C2(O)CCC(C(C)=O)C12C (stereo not drawn) | inactive | inactive | – | – | – | 7.96% [at 11.5 µM] (inactive) | 2.55% [at 11.6 µM] (inactive)
COC(=O)C1(C)CCCC2(C)c3ccc(C(C)C)cc3C(O)C(O)C12 (stereo not drawn) | inactive | inactive | inactive | inactive | – | – | –
COc1ccc(/C=C/C(=O)O[C@@H]2[C@@H](OC(C)=O)[C@@H](OC(C)=O)[C@H](O[C@H]3[C@@H]4C=CO[C@@H](O[C@@H]5O[C@H](CO)[C@@H](O)[C@H](O)[C@H]5O)[C@@H]4[C@@]4(CO)O[C@@H]34)O[C@H]2C)cc1 | inactive | inactive | inactive | inactive | – | – | –
C[C@@H]1CC2OC(=O)C3=C2C(CCC3O)[C@@]12C[C@@H](c1ccoc1)OC2=O (stereo partly drawn) | inactive | inactive | inactive | inactive | – | – | –
CC12CC34CC(O)C5C(CO)(CO)CC(=O)CC5(C)C3CC1C2C4 (stereo not drawn) | inactive | inactive | inactive | inactive | – | – | –

SMILES | Potency [1] | Potency [2] | Potency [3] | Potency [4] | outcome [3] | activity change, negative = thiol reactive [4] | activity change, negative = inhibition [3]
CC(C)c1ccc2c(c1)[C@H](O)CC1[C@@](C)(C(=O)O)CCC[C@]21C (stereo partly drawn) | inactive | inactive | inactive | inactive | – | – | –
COc1ccc(C2C(C(=O)O)C(C(=O)O)C2c2ccc(OC)cc2O[C@@H]2O[C@H](CO)[C@@H](O)[C@H](O)[C@H]2O)c(O[C@@H]2O[C@H](CO)[C@@H](O)[C@H](O)[C@H]2O)c1 (stereo partly drawn) | inactive | inactive | inactive | 2.81 µM (active) | – | – | –
CC(=O)OC1CCC2(C)C(CCC3(C)C2CC=C2C4CC(C)(C)CCC4(C)CCC23C)C1(C)C(=O)O (stereo not drawn) | inactive | inactive | inactive | inactive | – | – | –
CC1(C)CC[C@]2(C(=O)O[C@@H]3O[C@H](CO)[C@@H](O)[C@H](O)[C@H]3O)CC[C@]3(C)C(=CCC4[C@@]5(C)C[C@@H](O)[C@H](O)[C@@](C)(CO)C5[C@H](O)C[C@]43C)C2C1 (stereo partly drawn) | inactive | inactive | inactive | inactive | – | – | –
C=C1CCC2[C@](C)(CO)CCC[C@@]2(C)[C@@H]1CCC1=CCOC1=O (stereo partly drawn) | inactive | inactive | inactive | inactive | – | – | –
NC[C@@H]1O[C@@H](O[C@@H]2[C@@H](O[C@@H]3O[C@H](CO)[C@@H](O)[C@H]3O)[C@H](O)[C@@H](N)C[C@H]2N)[C@@H](N)[C@H](O)[C@H]1O | inactive | inactive | – | – | inactive [at 11.6 µM] | -13.5% [at 11.5 µM] (inactive) | –
CC(C)C1CCC(CO)=CC1/C=C(\CO)C(=O)OCC1(O)CCC(C(C)C)C2C=C(C(=O)O)COC(=O)C21 (stereo not drawn) | inactive | inactive | inactive | inactive | – | – | –
CC(=O)O[C@@H]1[C@H](OC(C)=O)C[C@@]2(C)C(CC[C@@H](C)[C@]23Cc2c(O)cc4c(c2O3)CN([C@@H](CCC(=O)O)C(=O)O)C4=O)C1(C)C (stereo partly drawn) | inactive | inactive | inactive | inactive | – | – | –
NC(=O)[C@H](Cc1ccccc1)NC(=O)[C@H](CCCN=C(N)N)NC(=O)C12CC3CC(CC(C3)C1)C2 | inactive | inactive | – | – | – | 37.2% [at 11.5 µM] (inactive) | 0.126% [at 11.6 µM] (inactive)
C[C@H]1[C@H](C)C[C@@H](C(=O)O)C2CC[C@]3(C)C(=CC[C@@H]4[C@@]5(C)CC[C@H](O)C(C)(C)[C@@H]5CC[C@]43C)[C@@H]21 (stereo partly drawn) | inactive | inactive | inactive | inactive | – | – | –
C=C1CC[C@H]2[C@@](C)(CCC(O)[C@@]2(C)CO)[C@@H]1/C=C/C(=C\C(=O)O)C(=O)O (stereo partly drawn) | inactive | inactive | inactive | 5.21 µM (active) | – | – | –
CC(=O)OC[C@]12[C@@H](OC(=O)c3ccoc3)C[C@@H]3[C@@H](OC(C)=O)[C@]1(OC3(C)C)[C@@](C)(O)C[C@H](OC(=O)c1ccoc1)[C@@H]2OC(=O)c1ccoc1 | inactive | inactive | inactive | inactive | – | – | –
C=C1CC[C@@H]2[C@@](C)(CO[C@@H]3O[C@H](CO)[C@@H](O)[C@H](O)[C@H]3O)[C@H](O)CC[C@@]2(C)[C@@H]1CC/C(C)=C/CO[C@@H]1O[C@H](CO)[C@@H](O)[C@H](O)[C@H]1O | inactive | inactive | inactive | inactive | – | – | –
O=C(OC[C@H]1O[C@H](O[C@H]2CO[C@H](CO)[C@@H](O)[C@@H]2O)[C@H](O)[C@@H](O)[C@H]1O)c1ccccc1 | inactive | inactive | inactive | inactive | – | – | –
C=C1CCC[C@]2(C)CC[C@@](O)(C(=C)C(=O)O)C[C@@H]12 | inactive | inactive | inactive | inactive | – | – | –
CC1CCC2C(C)(C)C(O)C(O)CC2(C)C12Cc1c(O)cc(CO)c(C=O)c1O2 (stereo not drawn) | inactive | inactive | inactive | inactive | – | – | –
COc1ccc([C@H]2OC[C@H]3[C@@H]2CO[C@@H]3c2ccc(O[C@@H]3O[C@H](CO)C(O)[C@H](O)[C@H]3O)c(OC)c2)cc1OC (stereo partly drawn) | inactive | inactive | inactive | inactive | – | – | –
COC(=O)Cn1nc(-c2cccc(OC)c2)c2ccccc21 | inactive | inactive | inactive | inactive | – | – | –
O=C(O)CCc1cc2ccoc2cc1O[C@@H]1O[C@H](CO)[C@@H](O)[C@H](O)[C@H]1O | inactive | inactive | inactive | inactive | – | – | –
CC(=O)NC(Cc1ccccc1)C(=O)NC(C(=O)O)C(C)C (stereo not drawn) (Ac-Phe-Val-OH; configuration not given here) | inactive | inactive | inactive | inactive | – | – | –
CC1(C)CCCC2(C)c3c4c(c(=O)oc(=O)c3=CCC12)=CCC1C(C)(C)CCCC41C (stereo not drawn) | inactive | inactive | inactive | inactive | – | – | –
Oc1ccccc1-c1cc(-c2ccccc2F)[nH]n1 | inactive | inactive | 1.69 µM (active) | inactive | – | – | –
C[C@H]1[C@H](C)CC[C@]2(C(=O)O)CC[C@]3(C)C(=CCC4[C@@]5(C)C[C@@H](O)[C@H](O)C(C)(C)C5CC[C@]43C)[C@H]12 (stereo partly drawn) | inactive | inactive | inactive | inactive | – | – | –

Reference: PubChem BioAssay (NCATS)
